Source: PubChem BioAssay
Vaccinia Venus – vaccinia inhibition (Venus reporter) | Vaccinia virus Venus reporter expression, fluorescence | Potency, µM (series often up to 36.5 µM), for inactives: at the highest dose activity change, negative = inhibition, most hits filed as inhibitors | hit rate 0.46% among 330,000; calls by dose curve; tested in A549 cells; note: potency is the fitted concentration of half-maximal effect; nearly all actives have a fitted effect of over 30% in size
FMDV inh – blocks foot and mouth disease virus. hit rate 1.2% among 410,000. FMDV antiviral cell-based qHTS. Potency, µM (highest dose often 57.9 µM), for inactives: at the highest dose activity change, negative = inhibition, usual class: inhibitors; calls by dose curve; tested in HEK293T cells; note: read-out not given here; potency is the fitted concentration of half-maximal effect; nearly all actives have a fitted effect of over 45% in size
Vaccinia mCherry – inhibitors of vaccinia virus infection (mCherry reporter signal). hit rate 0.63% among 310,000. Vaccinia virus mCherry reporter infection, fluorescence. Potency, µM (doses to about 36.5 µM), inactives show top-dose activity change, negative = inhibition, most hits filed as inhibitors. AID 720579; calls by dose curve; tested in A549 cells; note: potency is the fitted concentration of half-maximal effect; nearly all actives have a fitted effect of over 35% in size
MARV entry inh – Marburg virus entry inhibition; Marburg virus pseudotyped entry inhibition, cell reporter; Potency, µM (titrated, usually from 37.8 µM), for inactives: at the top dose activity change, negative = inhibition, usual class: inhibitors; hit rate 1.8% among 300,000; calls by dose curve; tested in HEK293 cells; note: potency is the fitted concentration of half-maximal effect
LASV entry inh – blocks Lassa virus binding to or entry into cells; Potency, µM (titrated, usually from 37.9 µM), for the others: at the top dose activity change, negative = inhibition, usual class: inhibitors; hit rate 1.2% among 300,000; AID 540256; Lassa virus pseudotype entry inhibition, cell reporter; calls by dose curve; tested in HEK293 cells; note: potency is the fitted concentration of half-maximal effect; nearly all actives have a fitted effect of over 50% in size
HCMV antiviral – blocks human cytomegalovirus replication | HFF cells, HCMV-luciferase reporter, 72 h; stronger effect = lower value | activity change, negative = inhibition, % at 57.5 µM | hit rate 4.5% among 410,000 | AID 1259415; in the data active = activity change below about -60%; inconclusive = no clear call, values can overlap the other calls; inactive = above about -39%
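Two-dose cell screen: HFF monolayers treated with compounds and infected with luciferase-expressing HCMV at 1 PFU/cell, 72 h at 37C, then lysed for luciferase measurement.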
* = called active by the depositor; i = inactive; ? = inconclusive; . = no result shown; + = active, no number; ! = not active in a repeat; [ ] = another dose, or the depositor's remark. Compounds with a hit are over-represented: about 6.5% of the library has one in this group of screens. % is set by controls: 0 for no effect and ±100 for the full control effect.

SMILES	Vaccinia Venus	FMDV inh	Vaccinia mCherry	MARV entry inh	LASV entry inh	HCMV antiviral
COc1ccc(-c2cn3c(C)c(C(=O)N4CCN(c5ccccc5F)CC4)sc3n2)cc1	-10%	-11%	15%	.	.	-60*
COc1ccc(C=CC(=O)c2cc(O)ccc2O)cc1	-24%	25%	7.9µM*	1%[46.1 µM]	?	?
CCO[C@H]1OC(C(=O)O)=C[C@@H](c2ccc3c(c2)OCO3)[C@@H]1CCCO	1%	-6%	-12%	.	.	-101*
O=C(NCc1cccc(F)c1)[C@@H]1[C@@H](CO)[C@@H]2Cn3c(cccc3=O)[C@H]1N2C(=O)c1cnccn1	.	.	.	.	.	-9
Cc1c(C(=O)NCC2(N3CCOCC3)CCCCC2)cnn1-c1nccc(-c2ccccc2F)n1	-3%	-16%	-19%	.	.	.
O=C1O[C@@H](c2ccccc2)C[C@@H](O)[C@H](O)CCc2ccccc21	-3%	-14%	35%	.	.	9
O=C(CCNS(=O)(=O)c1ccc(Cl)cc1)N1CCCC1	-18%	-6%	-22%	25%[46.1 µM]	?	-71*
CCCCCCN(C(=O)CCCCCN1C(=O)NC(c2ccccc2)C(C(=O)OCc2ccccc2)=C1C)C(C(=O)NCCCC)c1ccc(OCC(=O)OC)c(C(=O)OC)c1 (centres undefined)	.	.	.	.	.	-98*
O=C(Nc1cccc(Cl)c1)N1CCN2C(=O)c3ccccc3C12c1ccccc1 (centres undefined)	?	?	?	?	-21%	26
COc1ccc(S(=O)(=O)N2CCOCC2)cc1NC(=O)c1cc2c(s1)CCCC2	-3%	23%	-17%	?	4%	-69*
O=C(COc1cccc(Cl)c1)Nc1nc(-c2ccc(S(=O)(=O)N3CCOCC3)cc2)cs1	-29%	?	-10%	?	?	?
CC1CC(Nc2ccccc2)c2ccccc2N1C(=O)c1cccnc1 (centres undefined)	?	.	?	?	-29%	-36
COc1ccc(OC)c(NC(=O)CN2C(=O)CC(c3ccco3)Sc3ccccc32)c1 (centres undefined)	-8%	-9%	-13%	?	.	-10
O=C1C(Nc2ccccc2)=C(N2CCCCC2)C(=O)c2ccccc21	?	-3%	15%[1.46 µM]	?	-17%	-69*
O=C(Nc1sc2c(c1C(=O)O)CCCC2)c1ccc(F)cc1	-16%	17%	-1%	2.5µM*	?	19
O=C1N=C(O)CN1/N=C/C1C=CC(c2ccc([N+](=O)[O-])cc2)O1 (centres undefined)	.	.	.	16%	.	.
CSc1ccc(C2c3[nH]c4ccccc4c3CCN2C(=O)CCC2CCCC2)cc1 (centres undefined)	8%	-6%	-9%	.	?	-78*
c1ccc(-n2nnnc2-c2cccc3ccccc23)cc1	-25%	-2%	?	?	?	-29
COc1ccc(C2=CC(c3ccc(F)cc3)n3ncc(C(=O)Nc4ccc(C)cc4)c3N2)cc1 (centres undefined)	-25%	0%	?	.	?	-88*
O=C1N=C2C=CC=CC2N1C1CCN(CCCC(c2ccc(F)cc2)c2ccc(F)cc2)CC1 (centres undefined)	.	.	.	-22%	.	.
c1cnc2ccc(-c3ccc4ncccc4c3)cc2c1	-26%	-25%	-20%	?	4.5µM*	13
Cc1cccc(NC(=S)N(CCCN2CCOCC2)Cc2cn(C)c3ccccc23)c1	-13%	-8%	-9%	?	?	-89*
CC(C)CN(C(=O)COc1ccc([N+](=O)[O-])cc1)c1c(N)n(CC(C)C)c(=O)[nH]c1=O	.	-4%	.	.	.	?
CN(C)CC/C=C1\c2cc(F)ccc2CSc2ccccc21	?	?	-13%	?	16µM*	18
O=C(CCCCCn1c(=S)[nH]c2ccc(N3CCOCC3)cc2c1=O)NC1CCN(Cc2ccccc2)CC1	-21%	?	-12%	?	2%	?
SMILES	Vaccinia Venus	FMDV inh	Vaccinia mCherry	MARV entry inh	LASV entry inh	HCMV antiviral
COc1ccc(C(CCN(Cc2ccc(OC)c(OC)c2)C(C)=O)C(C)C)cc1 (centres undefined)	.	-14%	.	.	.	-10
CN(/N=C/c1ccc(O)cc1O)c1nc(-c2ccccc2)cc(-c2ccccc2)n1	20µM*	-4%	?	?	3%	-62*
CC(N)C(=O)c1ccco1 (centres undefined)	-26%	-18%	.	27%	0%	-68*
Cc1ccc(-c2nnc(Nc3ccc(O)cc3)c3ccccc23)cc1S(=O)(=O)NCC1CCCO1 (centres undefined)	-25%	8%	?	10%[46.1 µM]	-24%[46.1 µM]	-71*
CN1CCO/C1=C(\C(Cl)=C(Cl)Cl)[N+](=O)[O-]	-3%	8%	-6%	7%[14.2 µM]	3%	16
O=C1CSC(c2cccc(F)c2)N1c1ccccc1 (centres undefined)	-5%	-12%	i	.	.	6
Cc1cc(Nc2cccc(C(F)(F)F)c2)nc2ccc(NC(=O)c3cccnc3)cc12	11µM*	28µM*	10µM*	.	?	-107*
COc1cc(CN(C(C)=O)c2ccccc2C(=O)O)ccc1[N+](=O)[O-]	-11%	-6%	i	6%	4%	-63*
O=C(CNc1ccc(F)cc1)N/N=C/c1c(O)ccc2ccccc12	.	10%	.	.	.	-97*
COc1cccc(NC(=O)Nc2cc(Cl)ccc2C)c1	-25%	-20%	i	?	-29%	-60*
CCCCCCCCCCCCCCCC(=O)OC(CC(=O)O)C[N+](C)(C)C (centres undefined)	?	-23%	?	22µM*!	?	43
COc1cc(C(=O)c2cocc2C(=O)c2ccc3c(c2)OCO3)cc(OC)c1OC	-18%	-18%	-30%	?	11%	7
O=C1OC2(CCCCC2)CC2=C1[C@H]1O[C@](c3ccsc3)(Cc3c1ccc1ccccc31)O2	.	.	.	2%[14.2 µM]	?	.
Cc1c(C#N)c(NC(=O)COC(=O)c2cc(Cl)c3c(c2)OCCCO3)n(Cc2ccco2)c1C	-7%	.	-15%	.	.	.
COC(=O)N[C@@H](C=Cc1ccco1)[C@]1(C(=O)OC)CCCC1=O	.	.	.	3%[14.2 µM]	.	.
CC(NS(=O)(=O)c1cc(C(F)(F)F)ccc1Cl)C(=O)N(C)C1CCN(C)CC1 (centres undefined)	-6%	-6%	i	19%	13%	24
Cc1[nH]n2c(=O)cc(-c3ccccc3Cl)nc2c1-c1ccccc1	-29%	-23%	?	-25%[46.1 µM]	?	-94*
COc1ccc(NC(=O)c2ccc(S(=O)(=O)N(C)c3ccccc3)cc2)cc1S(=O)(=O)N1CCOCC1	?	16µM*	?	.	.	?
